Structures are written as SMILES. Among all 10,000 compounds or so, about 320 (3.2%) were called active. No stated cut-off is given here; in the data, active means CPE inhibition mostly above about 9.1% (no sharp cut-off); inactive means mostly below about 7.2%. What follows is part of a selection rich in actives, with near analogues and random picks from the rest.

The experiment can be described thus: Dengue virus cytopathic effect inhibitors, cell-based, CPE readout, HTS (AID 540333). As to conditions: Dengue virus CPE inhibition in host cells, at 20 µM; active compounds read high.
For the molecule `CCOC(=O)C1=C(C)N(CCCCCC(=O)O)C(=O)NC1c1cccc([N+](=O)[O-])c1` (stereo not drawn), the CPE inhibition is 0.825% (inactive).
In the case of `COc1cccc(OCCOCCOc2ccc(C)cc2[N+](=O)[O-])c1`, the CPE inhibition entry was “inactive”.
For `Cc1ccc(CNC(=O)c2cc(-c3ccccc3)nn2CC2CC(c3cccnc3)=NO2)cc1` (stereo not drawn) the value was “inactive”; for `COc1ccc(C)cc1NC(=O)c1cc2c(s1)CCC2`, “inactive”.
Next, `CCCNC(=O)Cn1nc([N+](=O)[O-])c([N+](=O)[O-])c1C`: “inactive”.
For `CCNC(=O)/C(C#N)=C/c1c(N2CCN(Cc3ccc4c(c3)OCO4)CC2)nc2c(C)cccn2c1=O` the value was “inactive”; for `CCC(C)NC(=O)Cn1c(COc2ccc(Cl)cc2Cl)nc2ccccc21` (stereo not drawn), 13.4% (active).
As to `Cc1ccc(Cl)cc1NC(=O)c1ccc(NC(=O)CCC(=O)O)cc1`, the CPE inhibition is 0.84% (inactive).
As for `Cc1ccc(-n2nc(C)c(C3(O)C(=O)N(C(C)C)c4ccccc43)c2N)cc1` (stereo not drawn), the CPE inhibition result is “inactive”.
Next, `COC(=O)c1ccc(NC(=O)CSC2=NCCN2)cc1`: 0.235% (inactive).
As for `CCCCSc1nnc(CNC(=O)C23CC4CC(CC(C4)C2)C3)n1Cc1ccccc1`, the CPE inhibition is 8.5% (active).
With `CCCCCC[n+]1c(-c2ccccc2)csc1Nc1ccccc1`, the CPE inhibition is 7.19% (inactive).
For `O=[N+]([O-])c1cccc(/C=N/Nc2nc(NCc3ccccc3)nc(N3CCOCC3)n2)c1` the value was 1.39% (inactive); for `O=C1CC(N2C(=O)/C(=C/C=C/c3ccccc3)SC2=S)C(=O)N1c1ccccc1` (stereo not drawn), 9.17% (active).
Consider `CC(NC(=O)COC(=O)[C@@H]1CCCN1S(=O)(=O)c1ccccc1F)C12CC3CC(CC(C3)C1)C2` (stereo partly drawn), for which the CPE inhibition entry is “inactive”.
Turning to `O=C(CSc1nnc(SCc2ccccc2Cl)s1)N/N=C/c1c[nH]c2ccccc12`, the CPE inhibition is 0.645% (inactive).
`CCOC(=O)C(C)(C)N(Cc1ccc(C)cc1)S(=O)(=O)c1ccc(Cl)c([N+](=O)[O-])c1`: the CPE inhibition was 7.28% (active).
Next, `CC1(C)CC(=NOC(=O)c2ccccc2)CC(C)(C)N1O`: 3.8% (inactive); `O=C(CSc1ccc(Cl)cc1)Nc1ccc(-c2nc3ccccc3[nH]2)cc1`: 1% (inactive).
Next, `COc1ccc(CN(C)C2c3ccccc3-c3ccccc32)cc1`: 1.16% (inactive); `Cc1ccc(C(=O)c2ccccc2C(=O)OCC(=O)NCCc2ccc(Cl)cc2Cl)cc1`: 22.8% (active).
With `Cc1cccc(NC(=S)N/N=C2/CCCCc3ccccc32)c1`, the CPE inhibition is 11.6% (active).
As to `COC(=O)[C@@]12CCCCN1[C@H](c1ccc(-c3ccc(Cl)c(Cl)c3)cc1)[C@H]1C(=O)N(C)C(=O)[C@H]12`, the CPE inhibition is 26.6% (active).
Next, `COC(=O)[C@@]12CCCCN1[C@H](c1ccc(-c3ccc(C(C)=O)cc3)c(OC)c1)[C@@H]1C(=O)N(C)C(=O)[C@@H]12`: 3.06% (inactive); `Cc1ccc(-c2nn(-c3ccccc3)cc2C(=O)OCC(=O)Nc2ncc(Cl)cc2Cl)cc1`: 0.085% (inactive); `CCOc1cc2c3c(c1)C1(C(=O)N3C(C)(C)CC2C)C(C#N)=C(N)N2C(=C1C#N)Nc1ccccc12` (stereo not drawn): 2.12% (inactive).
For `O=C(NCc1ccccc1)/C(=C/c1ccc(OC(F)F)cc1)c1ccccc1` the value was 9.52% (active).
Consider `CCOC(=O)C(C)(C)N(Cc1ccccc1C)S(=O)(=O)c1ccc(Cl)c([N+](=O)[O-])c1`, for which the CPE inhibition was 7.12% (inactive).
Consider `O=C(CSc1nnc(-c2ccncc2)o1)NCc1ccccc1Cl`, for which the CPE inhibition entry is “inactive”.
For `COc1ccc(C(=O)NCC(=O)OCC(=O)N2CCN(S(=O)(=O)c3ccccc3)CC2)cc1` the value was “inactive”.
For the molecule `COc1ccc(N(CC(=O)Nc2cccc([N+](=O)[O-])c2C)S(C)(=O)=O)cc1OC`, the CPE inhibition entry is “inactive”.
Take `Cc1ccc(NC(=S)NC(C)CCc2ccccc2)cc1C` (stereo not drawn): the CPE inhibition is 19.3% (active).
Consider `Cc1nc2ccc(C(=O)O)cc2nc1C`, for which the CPE inhibition is 0.025% (inactive).
As to `O=C1N(c2ccccc2)C(c2ccc(Cl)cc2)N2CCCN12` (stereo not drawn), the CPE inhibition is 0.355% (inactive).
As to `N#Cc1c(NC(=S)NC(=O)c2ccccc2)sc2c1CCCC2`, the CPE inhibition was 1.09% (inactive).
`Cc1ccc(SCC(=O)c2c(C)[nH]c3ccccc23)cc1`: the CPE inhibition result is “inactive”.
`O=C(COC(=O)C1(c2ccccc2F)CCCC1)Nc1ncc(C(F)(F)F)cc1Cl`: the CPE inhibition was 0.45% (inactive).
For `O=C(Nc1ccc(Cl)c(C(F)(F)F)c1)[C@@H]1CC=C[C@@H]2CCN(Cc3ccc(Cl)c(Cl)c3)C(=O)[C@@H]21` the value was 9.69% (inactive).
For the molecule `O=C(N/N=C/c1ccccn1)C12CC3CC(CC(C3)C1)C2`, the CPE inhibition entry is “inactive”.
For `CSc1ccc(/C=C/C(=O)c2ccc(O)cc2)cc1` the value was “inactive”; for `O=C(COC(=O)c1ccccc1Nc1ccccc1)Nc1ccccc1`, 1.4% (inactive).
Next, `CCOC(=O)[C@H]1[C@H]2COc3ccccc3[C@@H]2N2C(=O)c3cc(C)ccc3NC(=O)[C@@]12C`: 0.17% (inactive); `O=C(CSc1ccc(Cl)cc1)Nc1cccc(-c2nnc(-c3ccco3)o2)c1`: 0.905% (inactive).
Next, `CCOC(=O)c1ccc(-c2ccc(/C=N/NC(=O)CN(c3ccccc3Cl)S(C)(=O)=O)o2)cc1`: 12.9% (active); `CCOC(=O)C1=C(C)NC(=S)NC1/C=C/c1ccccc1` (stereo not drawn): “inactive”; `Cn1c2ccccc2c(=O)c2c(=O)n(-c3ccccc3)c(C3CCCCC3)nc21`: 9.13% (active).
For the molecule `CCOC(=O)[C@H]1[C@H]2COc3ccccc3[C@@H]2N2C(=O)c3ccc(C)cc3NC(=O)[C@@]12C`, the CPE inhibition result is “inactive”.
As for `Cc1ccc(C)c(NC(=O)COc2cccc3c2CCN(Cc2ccccc2)C3=O)c1`, the CPE inhibition was 0.435% (inactive).
Take `CC(C)(C)C1CCC(=NNC(=O)CN(c2ccccc2)S(=O)(=O)c2ccccc2[N+](=O)[O-])CC1` (stereo not drawn): the CPE inhibition result is “inactive”.
Next, `O=C(Nc1nnc(-c2ccc(Cl)cc2)o1)C1=COCCO1`: 0.23% (inactive); `Cc1cc(C)cc(NC(=O)C(OC(=O)c2ccc([N+](=O)[O-])o2)c2ccccc2)c1` (stereo not drawn): 0.445% (inactive).
Take `Cc1ccccc1-n1c(-c2csc(C)c2C)n[nH]c1=S`: the CPE inhibition was 0.5% (inactive).
`CCOC(=O)c1cc[n+](CC(=O)c2ccc(F)cc2)cc1`: the CPE inhibition result is “inactive”.
On to `CCCc1nc2c(c(=O)c3ccccc3n2C)c(=O)n1-c1ccc(F)cc1`, for which the CPE inhibition is 1.89% (inactive).
Next, `CC1=NN(c2ccccc2)C(=O)/C1=C/c1ccc[nH]1`: “inactive”; `COc1ccc(OCCCC(=O)Nc2cccc([N+](=O)[O-])c2C)cc1`: “inactive”; `COC(=O)Cn1c(C(=O)N2CCCC2)cc2c1C[C@H]1CN(C(=O)c3ccccc3)[C@@](Cc3ccc(F)cc3)(C(=O)OC)[C@@H]21`: 0.235% (inactive).
Next, `CC(C)(C)OC(=O)C[C@H]1C/C=C\C[C@@H](CC(=O)N(CCO)Cc2ccccc2)C(=O)N[C@@H](c2ccccc2)COC1=O`: “inactive”.
For `C/C(=N\Nc1nc(Cl)c(Cl)cc1Cl)c1ccc(S(=O)(=O)NCc2ccco2)cc1` the value was 8.5% (active).
For the molecule `CCOC(=O)c1c(C)[nH]c(C(=O)COC(=O)[C@H](C)NC(=O)c2ccccc2Cl)c1C`, the CPE inhibition was 0.24% (inactive).
For `N#C/C(=C\c1ccc(OC(=O)c2ccc(Br)s2)cc1)c1nc2ccccc2[nH]1` the value was 8.02% (inactive); for `CN(C)S(=O)(=O)c1ccc(NCC2COc3ccccc3O2)c([N+](=O)[O-])c1` (stereo not drawn), 0.57% (inactive); for `CCOc1ccc(NCc2nnc(SCC(=O)Nc3nc(-c4ccccc4)cs3)n2-c2ccccc2)cc1`, 0.01% (inactive).
In the case of `Cn1c(SCC(=O)N2c3ccccc3CCc3ccccc32)nnc1-c1ccc(O)cc1`, the CPE inhibition entry was “inactive”.
For `Cc1ccc(NS(=O)(=O)c2ccc(OCC(=O)NCc3ccncc3)cc2)cc1` the value was 0.315% (inactive); for `Cc1ccc(SCc2cc(=O)[nH]c(Nc3nc(C)c4ccc(C)cc4n3)n2)cc1`, 2.63% (inactive); for `COc1ccccc1[C@@H]1C(c2cccc(Cl)c2)=NN(c2ccccc2)[C@H]1C(=O)N1CCOC1=O`, 19.3% (active).
`O=C(Nc1ccc(F)cc1F)c1cc2ncc(CCCl)cn2n1`: the CPE inhibition was 0.045% (inactive).
For `Cc1ccc(-n2c(SCC(=O)NCCN3C(=O)CSC3=O)nnc2-c2cccc(C)c2)cc1`, the CPE inhibition is 0.355% (inactive).
`CCOc1ccc(S(=O)(=O)N2CCN(C(=S)NCc3ccco3)CC2)cc1`: the CPE inhibition was 0.65% (inactive).
For `O=C(c1cccc(NS(=O)(=O)c2ccc(F)c(F)c2)c1)N1CCN(Cc2ccccc2)CC1` the value was “inactive”; for `O=C(Nc1cccc2nsnc12)c1cccnc1Cl`, “inactive”.
For `CCOC(=O)c1c(NC(=O)C2=C(C)NC(=S)NC2c2ccc(F)cc2F)sc(C)c1C` (stereo not drawn) the value was 32.4% (active); for `CC(=O)c1ccc(N(C(=O)Cn2nnc(-c3ccccc3)n2)C(C(=O)NC2CCCCC2)c2ccccn2)cc1` (stereo not drawn), 4.29% (inactive); for `COc1cc(NC(=O)CN2CCC(C)CC2)c(C)cc1[N+](=O)[O-]`, “inactive”.
For `CC1(OC(=O)C2CCCC2)C(=O)C=C2C=C3CCCCN3C=C2C1=O` (stereo not drawn) the value was “inactive”; for `O=C1CN(C(=O)CSc2nnc3ccccn23)c2ccccc2N1`, 0.845% (inactive); for `Cc1ccc(NC(=O)CNc2ccc(Cl)c(Cl)c2)cc1S(=O)(=O)N(C)C`, 20.7% (active).
As to `COc1ccc(Nc2nc(-c3cccc([N+](=O)[O-])c3)nc3ccccc23)c(OC)c1`, the CPE inhibition is 0.465% (inactive).
Take `CCN(Cc1ccccc1)C(=O)C1CCN(C/C(C)=C/c2ccccc2)CC1`: the CPE inhibition entry is “inactive”.
For `O=C1C(Cc2cccc([N+](=O)[O-])c2)SC(=Nc2ccccc2)N1c1ccccc1` (stereo not drawn) the value was 2.22% (inactive); for `C/C(=N\NC(=O)COc1ccc(C(C)(C)C)cc1)c1ccc(-n2ccnc2)cc1`, 10.2% (active); for `COc1ccc(COc2cc(-c3cccc(OC)c3)nc3ccc(NC(=O)c4ccc(Cl)cc4)cc23)cc1`, 4.84% (inactive).
Next, `COc1ccc(NCc2nnc(SCC(=O)Nc3nc(-c4ccccc4)cs3)n2-c2ccccc2)cc1`: “inactive”; `Cc1cc(OCCOCCN(C)C)ccc1Cl`: 0.765% (inactive); `Cc1cc(C)c(COc2ccc(/C=N/n3c(C)n[nH]c3=S)cc2)c(C)c1`: 5.91% (inactive).
For `Cc1onc(-c2c(F)cccc2Cl)c1C(=O)NC(=S)NC1CCSC1=O` (stereo not drawn), the CPE inhibition was 2.61% (inactive).
In the case of `Cc1ccc(NC(=O)COC(=O)C2(c3ccc(Cl)cc3)CCCC2)cc1`, the CPE inhibition is 10.5% (active).
Next, `Cc1ccc(NC(=O)c2ccc(NCCN)c([N+](=O)[O-])c2)cc1Cl`: 0.22% (inactive); `CC(C)(C)N1C(=O)[C@H]2[C@@H](c3ccc(Br)cc3)N3C(=O)N(c4ccccc4)C(=O)[C@@]3(C)[C@H]2C1=O`: 2.17% (inactive).
Regarding `NC(=O)CSc1nc2c(c(=O)n1-c1ccccc1)C1(CCCCC1)Cc1ccccc1-2`, the CPE inhibition was 13.4% (active).
For `COC(=O)CCC(=O)NC(=S)Nc1ccc(S(=O)(=O)Nc2cc(OC)nc(OC)n2)cc1` the value was 1.88% (inactive); for `CC(=O)N1c2ccccc2[C@H](C)[C@H]1C`, “inactive”.
